# From PubChem BioAssay AID1159580 (chemical genetic matrix, 2015)
# Among all 5,500 compounds or so, about 2,000 (36%) were called active. Another 18% or so got no clear call; they are omitted. The list shows a part of the results. Unmarked numbers belong to inactive results. Rule as the data show it: active = normalized growth mostly below about 0.91 (no sharp cut-off); inconclusive = no clear call, values can overlap the other calls; inactive = mostly above about 0.92.
# Experiment: chemical genetic growth profiling, strain panel (AID 1159580);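 also: tested at 20 µM; growth read once vehicle control cultures reached saturation at 30 °C; 1 = growth at the plate median or of vehicle wells; lower values mean less growth of the strain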
# Settings: growth OD
smiles,measurement,setting,value
COc1c2ccoc2cc2oc(C)cc(=O)c12,normalized growth,"S. cerevisiae deletion strains, locus YKL009W, strain mrt4, active compounds read low",0.965
same,normalized growth,"S. cerevisiae deletion strains, locus YKL068W, active compounds read low",0.982
same,normalized growth,"S. cerevisiae deletion strains, locus YKL085W, strain MDH1 (second series), active compounds read low",0.974
same,normalized growth,"S. cerevisiae deletion strains, locus YKL085W, strain MDH1, active compounds read low",0.974
same,normalized growth,"S. cerevisiae deletion strains, locus YKL160W, strain elf1, active compounds read low",0.993
same,normalized growth,"S. cerevisiae deletion strains, locus YKL190W, strain CNB1, active compounds read low",0.978
same,normalized growth,"S. cerevisiae deletion strains, locus YKR001C, strain vps1, active compounds read low",0.961
same,normalized growth,"S. cerevisiae deletion strains, locus YKR026C, strain gcn3, active compounds read low",0.982
same,normalized growth,"S. cerevisiae deletion strains, locus YKR091W, strain srl3, active compounds read low",0.998
same,normalized growth,"S. cerevisiae deletion strains, locus YLL001W, strain dnm1, active compounds read low",0.998
same,normalized growth,"S. cerevisiae deletion strains, locus YLL026W, active compounds read low",0.992
same,normalized growth,"S. cerevisiae deletion strains, locus YLL041C, strain sdh2, active compounds read low",1.01
same,normalized growth,"S. cerevisiae deletion strains, locus YLR027C, strain aat2, active compounds read low",0.997
same,normalized growth,"S. cerevisiae deletion strains, locus YLR039C, strain RIC1, active compounds read low",0.968
same,normalized growth,"S. cerevisiae deletion strains, locus YLR058C, strain SHM2, active compounds read low",0.936
same,normalized growth,"S. cerevisiae deletion strains, locus YLR102C, strain apc9, active compounds read low",0.992
same,normalized growth,"S. cerevisiae deletion strains, locus YLR113W, strain HOG1, active compounds read low",1.1
same,normalized growth,"S. cerevisiae deletion strains, locus YLR221C, strain rsa3, active compounds read low",0.987
same,normalized growth,"S. cerevisiae deletion strains, locus YLR258W, strain gsy2, active compounds read low",0.987
same,normalized growth,"S. cerevisiae deletion strains, locus YLR262C, strain YPT6 (second series), active compounds read low",1.03
same,normalized growth,"S. cerevisiae deletion strains, locus YLR262C, strain YPT6, active compounds read low",0.92
same,normalized growth,"S. cerevisiae deletion strains, locus YLR268W, strain sec22, active compounds read low",1.02
same,normalized growth,"S. cerevisiae deletion strains, locus YLR320W, strain mms22, active compounds read low",0.993
same,normalized growth,"S. cerevisiae deletion strains, locus YLR330W, strain CHS5, active compounds read low",0.986
same,normalized growth,"S. cerevisiae deletion strains, locus YLR342W, strain FKS1 (second series), active compounds read low",1.01
same,normalized growth,"S. cerevisiae deletion strains, locus YLR342W, strain FKS1, active compounds read low",0.984
same,normalized growth,"S. cerevisiae deletion strains, locus YLR357W, strain rsc2, active compounds read low",0.98
same,normalized growth,"S. cerevisiae deletion strains, locus YLR370C, strain arc18, active compounds read low",0.992
same,normalized growth,"S. cerevisiae deletion strains, locus YLR371W, strain rom2, active compounds read low",0.986
same,normalized growth,"S. cerevisiae deletion strains, locus YLR384C, strain iki3, active compounds read low",1
same,normalized growth,"S. cerevisiae deletion strains, locus YLR418C, strain cdc73, active compounds read low",0.835 (active)
same,normalized growth,"S. cerevisiae deletion strains, locus YML016C, strain PPZ1, active compounds read low",0.977
same,normalized growth,"S. cerevisiae deletion strains, locus YML032C, strain rad52, active compounds read low",0.912
same,normalized growth,"S. cerevisiae deletion strains, locus YML120C, strain ndi1, active compounds read low",1.02
same,normalized growth,"S. cerevisiae deletion strains, locus YML124C, strain tub3, active compounds read low",0.99
same,normalized growth,"S. cerevisiae deletion strains, locus YMR058W, strain fet3, active compounds read low",1
same,normalized growth,"S. cerevisiae deletion strains, locus YMR078C, strain ctf18, active compounds read low",0.977
same,normalized growth,"S. cerevisiae deletion strains, locus YMR125W, strain sto1, active compounds read low",0.997
same,normalized growth,"S. cerevisiae deletion strains, locus YMR129W, active compounds read low",0.999
same,normalized growth,"S. cerevisiae deletion strains, locus YMR205C, strain PFK2, active compounds read low",1.01
same,normalized growth,"S. cerevisiae deletion strains, locus YMR223W, strain ubp8, active compounds read low",0.956
same,normalized growth,"S. cerevisiae deletion strains, locus YMR231W, strain pep5, active compounds read low",1.01
same,normalized growth,"S. cerevisiae deletion strains, locus YMR307W, strain GAS1, active compounds read low",0.961
same,normalized growth,"S. cerevisiae deletion strains, locus YNL067W, strain RPL9B, active compounds read low",0.96
same,normalized growth,"S. cerevisiae deletion strains, locus YNL071W, strain lat1, active compounds read low",0.993
same,normalized growth,"S. cerevisiae deletion strains, locus YNL128W, strain TEP1, active compounds read low",0.943
same,normalized growth,"S. cerevisiae deletion strains, locus YNL153C, strain GIM3, active compounds read low",0.93
same,normalized growth,"S. cerevisiae deletion strains, locus YNL183C, strain NPR1, active compounds read low",0.983
same,normalized growth,"S. cerevisiae deletion strains, locus YNL209W, strain ssb2, active compounds read low",0.983
same,normalized growth,"S. cerevisiae deletion strains, locus YNL233W, strain BNI4, active compounds read low",0.924
same,normalized growth,"S. cerevisiae deletion strains, locus YNL248C, strain rpa49, active compounds read low",1
same,normalized growth,"S. cerevisiae deletion strains, locus YNL250W, strain rad50, active compounds read low",0.987
same,normalized growth,"S. cerevisiae deletion strains, locus YNL271C, strain bni1, active compounds read low",0.986
same,normalized growth,"S. cerevisiae deletion strains, locus YNL298W, strain CLA4, active compounds read low",0.975
same,normalized growth,"S. cerevisiae deletion strains, locus YNL307C, strain MCK1, active compounds read low",0.991
same,normalized growth,"S. cerevisiae deletion strains, locus YNL322C, strain KRE1 (second series), active compounds read low",0.984
same,normalized growth,"S. cerevisiae deletion strains, locus YNL322C, strain KRE1, active compounds read low",0.976
same,normalized growth,"S. cerevisiae deletion strains, locus YNR049C, strain mso1, active compounds read low",0.993
same,normalized growth,"S. cerevisiae deletion strains, locus YNR052C, strain pop2, active compounds read low",0.977
same,normalized growth,"S. cerevisiae deletion strains, locus YOL006C, strain TOP1, active compounds read low",0.946
same,normalized growth,"S. cerevisiae deletion strains, locus YOL012C, strain htz1",1.83
same,normalized growth,"S. cerevisiae deletion strains, locus YOL147C, strain pex11, active compounds read low",0.984
same,normalized growth,"S. cerevisiae deletion strains, locus YOR001W, strain rrp6, active compounds read low",0.982
same,normalized growth,"S. cerevisiae deletion strains, locus YOR061W, strain CKA2, active compounds read low",0.959
same,normalized growth,"S. cerevisiae deletion strains, locus YOR069W, strain VPS5, active compounds read low",0.993
same,normalized growth,"S. cerevisiae deletion strains, locus YOR070C, strain gyp1, active compounds read low",0.984
same,normalized growth,"S. cerevisiae deletion strains, locus YOR080W, strain dia2, active compounds read low",1.02
same,normalized growth,"S. cerevisiae deletion strains, locus YOR083W, strain WHI5, active compounds read low",0.994
same,normalized growth,"S. cerevisiae deletion strains, locus YOR106W, strain vam3, active compounds read low",0.994
same,normalized growth,"S. cerevisiae deletion strains, locus YOR136W, strain idh2, active compounds read low",0.996
same,normalized growth,"S. cerevisiae deletion strains, locus YOR144C, strain elg1, active compounds read low",0.989
same,normalized growth,"S. cerevisiae deletion strains, locus YOR184W, strain ser1, active compounds read low",0.967
same,normalized growth,"S. cerevisiae deletion strains, locus YOR231W, strain MKK1, active compounds read low",1.07
same,normalized growth,"S. cerevisiae deletion strains, locus YOR265W, strain rbl2, active compounds read low",1
same,normalized growth,"S. cerevisiae deletion strains, locus YOR270C, strain vph1, active compounds read low",0.997
same,normalized growth,"S. cerevisiae deletion strains, locus YOR290C, strain snf2, active compounds read low",0.974
same,normalized growth,"S. cerevisiae deletion strains, locus YOR316C, strain cot1, active compounds read low",0.995
same,normalized growth,"S. cerevisiae deletion strains, locus YPL051W, strain arl3, active compounds read low",0.979
same,normalized growth,"S. cerevisiae deletion strains, locus YPL078C, strain atp4, active compounds read low",0.992
same,normalized growth,"S. cerevisiae deletion strains, locus YPL106C, strain sse1, active compounds read low",0.95
same,normalized growth,"S. cerevisiae deletion strains, locus YPL240C, strain hsp82, active compounds read low",0.99
same,normalized growth,"S. cerevisiae deletion strains, locus YPL241C, strain CIN2, active compounds read low",0.976
same,normalized growth,"S. cerevisiae deletion strains, locus YPL256C, strain CLN2, active compounds read low",1.05
same,normalized growth,"S. cerevisiae deletion strains, locus YPR119W, strain clb2, active compounds read low",0.986
same,normalized growth,"S. cerevisiae deletion strains, locus YPR141C, strain kar3, active compounds read low",0.984
same,normalized growth,"S. cerevisiae deletion strains, locus YPR163C, strain tif3, active compounds read low",0.978
same,normalized growth,"S. cerevisiae deletion strains, locus YPR167C, strain met16, active compounds read low",0.991
same,normalized growth,"S. cerevisiae deletion strains, strain wtn01, active compounds read low",1.03
same,normalized growth,"S. cerevisiae strains, strain wild type, active compounds read low",0.965
